Laboratory results published in PubChem BioAssay.

Test: P. aeruginosa biofilm formation inhibitors, primary screen, PAO1 strain, BacTiter-Glo luminescence, LB-PBS (AID 1144)
Settings: 12 h, higher = more signal; call rule not given here

z-score, inactive:
CCC(CC)C(O)C1C=CC2C(=O)NC(=O)C2N1Nc1ccc(Cl)cc1Cl (stereo unspecified) 0.34
C=C(CCCC)/C(=C/C[C@@H](OC(=O)c1ccncc1)c1ccc(OCCO)cc1)c1cc(C(=O)OC)ccc1OC -0.0194
CO[C@H]1O[C@H](CO)[C@@H](OC(=O)Nc2cccc(F)c2)[C@H](OC(=O)Nc2ccccc2)[C@@H]1OC(=O)Nc1ccccc1 -0.125
C=C(COC)C(=O)CC[C@@H](OC(C)=O)c1ccc(CO)o1 -0.238
COC(=O)[C@H](Cc1ccccc1)N1CC2=C[C@@H](C3CC3)n3c(=O)n(C)c(=O)n3[C@H]2[C@@H]1[C@@H](O)Cc1ccccc1 0.39
C=C[C@H](CO[Si](CC)(CC)CC)N(Cc1ccc(OC(C)=O)c(OC)c1)S(=O)(=O)c1ccc(Br)cc1 0.451
C=CCOC(=O)[C@H]1[C@@H]2C(=O)O[C@@H](c3ccccc3)[C@@H](c3ccccc3)N2[C@@H](c2ccc(OCCOC(=O)[C@H]3C[C@H]4C(=O)N[C@@H](CCCCNC(C)=O)C(=O)N4[C@H]3c3ccc(O)cc3)cc2)[C@]12C(=O)Nc1ccc(I)cc12 0.399
CC(C)C(O)C1C=CC2C(=O)NC(=O)C2N1Nc1ccc(Cl)cc1Cl (stereo unspecified) 0.0631
COc1ccc([Si](C)(C)[C@H]2[C@H](CCO)O[C@@]3(C(=O)N(Cc4ccc(N(C=O)c5ccccc5)cc4)c4ccccc43)[C@@H]2C)cc1 -0.305
CC(C)C(O)C1C=CC2C(=O)N(c3ccccc3)C(=O)C2N1Nc1ccc([N+](=O)[O-])cc1 (stereo unspecified) 0.21
CC(C)C[C@@H]1NC(=O)[C@H](C(C)C)NC(=O)[C@@]23C(=O)N[C@@H](Cc4ccccc4)C2[C@H](C)[C@@]2(C)O[C@H]2C3/C=C/CC/C=C/CNC1=O (stereo partly specified) -1.07
CC1(C)[C@@H]2CC(C(O)C3C=CC4C(=O)N(c5ccccc5)C(=O)C4N3Nc3ccc([N+](=O)[O-])cc3)=C[C@H]1C2 (stereo partly specified) -0.88
COc1ccccc1CN1C(=O)c2ccccc2[C@@]2(Cc3ccccc3N(CC(C)C)C2=O)[C@@H]1c1ccc(CO)cc1 0.8
CC1CC/C=C\[C@H]2OC34C=CCN(C(C)(C)C)C(=O)[C@H]3N(C(C)CO)C(=O)[C@@H]4C2C(=O)O1 (stereo partly specified) 1.01
O=C(NCCO)C1=C[C@H](Oc2ccccc2I)[C@@H](O)[C@H](N(Cc2ccco2)C(=O)Cc2ccccc2)C1 -0.0382
CN(C)CCCC[C@@H]1NC(=O)[C@H]2C[C@@H](C(=O)NCCCCCCN)[C@@H](c3ccc(O)cc3)N2C1=O 0.523
COC(=O)C(CC#Cc1ccc2c(c1)[C@]1(C(=O)N2)[C@H](c2ccc(OCCO)cc2)N2[C@H](c3ccccc3)[C@H](c3ccccc3)OC(=O)[C@H]2[C@@H]1C(=O)N1CCc2cc(OC)c(OC)cc2C1)C(=O)OC 0.188
[N-]=[N+]=Nc1ccccc1[C@H]1OC(c2ccc(OCCCO)cc2)=N[C@@]1(CCS(=O)(=O)c1ccccc1)C(N)=O -0.563
COC(=O)[C@@]1(Cc2ccc(F)cc2)[C@H]2c3cc(C(=O)N(C)C)n(Cc4ccccc4)c3C[C@H]2CN1C(=O)c1ccccc1 -0.22
COc1cc(COC(C)=O)ccc1OC(C)=O -1.48
CN1C(=O)C2C=CC(C(O)C#Cc3ccccc3)N(N3CCCCC3)C2C1=O (stereo unspecified) -0.686
NC(=O)NCC#Cc1ccc2c(c1)[C@]1(C(=O)N2)[C@H](C(N)=O)[C@H]2C(=O)O[C@H](c3ccccc3)[C@H](c3ccccc3)N2[C@@H]1c1ccc(O)cc1 -0.00225
CO[C@H]1O[C@H](CO)[C@@H](OC(=O)Nc2ccc(Oc3ccccc3)cc2)[C@H](OC(=O)Nc2ccc3c(c2)OCO3)[C@H]1OC(=O)Nc1ccc2c(c1)OCO2 -0.822
CC(C)NC(=O)[C@@H]1c2ccccc2C(=O)N(C2Cc3ccccc3C2)[C@H]1c1ccc(CO)cc1 -0.737
CCCc1cc2c(n1Cc1cc(F)cc(F)c1)C(C)C1CN(C(=O)c3ccccc3)C(C)(C(=O)OC)C21 (stereo unspecified) 0.335
[N-]=[N+]=Nc1ccccc1[C@@H]1OC(c2ccc(OCCCO)cc2)=N[C@]1(CCS(=O)(=O)c1ccccc1)C(N)=O 0.378
